The nature of assay [1]: qHTS assay to identify small molecule antagonists of the progesterone receptor (PR) signaling pathway - cell viability counter screen (AID 1346798). Further: series mostly up to about 92 µM; nearly all actives have a fitted effect of over 50% in size. In a few lines: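 ATP content as viability readout: CellTiter-Glo luminescence, 30 min room temperature, in PR-UAS-bla HEK293T cells after 16 hr compound/R5020 treatment at 37C and 5% CO2.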
A short description of assay [2]: qHTS assay to identify small molecule antagonists of the TGF-beta/Smad signaling pathway - cell viability counter screen (AID 1346824). Further: nearly all actives have a fitted effect of over 50% in size. In a few lines:
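SBE-bla HEK 293T cells were plated overnight at 37 C, then given compounds in DMSO plus TGF-beta1 (added as 0.25 ng/mL solution) for 5 hr. After the bla read, CellTiter-Glo was added to the same wells and luminescence read after 30 min at room temperature.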

The nature of assay [3]: qHTS assay to identify small molecule agonists of the TGF-beta/Smad signaling pathway (AID 1346859; active means well fitted activation curve with a large enough effect in the signal ratio in the repeat runs, not every such curve was filed as active; the % refers to the signal ratio; further: series mostly up to about 77 µM). In short, it runs like this: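 Stable Smad binding element-beta-lactamase HEK 293T cells; 5 hr compound exposure at 37 C under 5% CO2; 2 hr room-temperature substrate step; fluorescence excited at 405 nm, collected at 460 nm and 530 nm.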
The target of assay [4] is Thyrotropin-releasing hormone receptor (Homo sapiens) (UniProt P34981). Briefly: qHTS assay to identify small molecule antagonists of the thyrotropin-releasing hormone receptor (TRHR) signaling pathway (AID 1346877; active means well fitted inhibition curve with a large enough effect in the repeat runs, not every such curve was filed as active; further: series mostly up to about 51 µM). In a few lines:
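Cells (TRHR-HEK293) are plated and kept 18 h at 37 °C/5% CO2. A calcium-sensitive dye is added for 2 h, compound follows for 5 min at room temperature, and TRH is then given at 1 nM final.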

The target is the same in assay [5]. Briefly: qHTS assay to identify small molecule agonists of the thyrotropin-releasing hormone receptor (TRHR) signaling pathway (AID 1346891; calls by dose curve;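 further: HEK293 cells expressing TRHR with calcium dye readout; series mostly up to about 58 µM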). In a few lines:
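In 1536-format, 1500 TRHR-Hek293 cells per well grew 18 h, took up calcium dye for 2 h at 37 °C, received compound, and were read kinetically; 15-point titrations, triplicates.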

A short description of assay [6]: Caspase-3/7 induction in HepG2 cells by small molecules, qHTS assay (AID 1346978). Further: nearly all actives have a fitted effect of over 15% in size. In a few lines:
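Wild-type HepG2 cells (2,000/well) were settled 5 h at 37 C, 5% CO2, then exposed to compounds in DMSO for 17 h. Caspase-3/7 activity was read by luminescence 30 min after adding Caspase-Glo 3/7 reagent at room temperature.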

The nature of assay [7]: Caspase-3/7 induction in CHO-K1 cells by small molecules, qHTS cell viability counter screen (AID 1346979). Further: nearly all actives have a fitted effect of over 35% in size. Further: potency means the concentration at half of the fitted maximal effect. In short, it runs like this:
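To flag cytotoxic compounds, treated CHO-K1 wild-type cells were given CellTiter-Fluor at 16hr and read fluorescently after 1hr at 37C; the caspase-3/7 luminescence was measured in these same wells.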

A short description of assay [8]: Caspase-3/7 induction in CHO-K1 cells by small molecules, qHTS assay (AID 1346980). Further: nearly all actives have a fitted effect of over 15% in size. In a few lines: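 Wild-type cells were seeded at 1,500 per well and settled 5 hr at 37 C, 5% CO2, then exposed to DMSO-dissolved compounds for 17 hr. Caspase-Glo 3/7 reagent was added, and luminescence was read after 30min at room temperature.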
Assay [9] in a line: Caspase-3/7 induction in HepG2 cells by small molecules, qHTS cell viability counter screen (AID 1346981). Further: nearly all actives have a fitted effect of over 30% in size. Further: potency means the concentration at half of the fitted maximal effect. In a few lines:
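Steps: seed 2,000 HepG2 cells per well; incubate 5 hr at 37 C; pin-add compounds in DMSO; incubate 16 hr; add CellTiter-Fluor; after 1 hr at 37 C and 5% CO2, read fluorescence.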

Assay [10] deals with Nuclear receptor subfamily 1 group I member 2 (Homo sapiens) (UniProt O75469). Briefly: Human pregnane X receptor (PXR) small molecule agonists, qHTS assay (AID 1346982). Further: nearly all actives have a fitted effect of over 35% in size. Further: potency means the concentration at half of the fitted maximal effect. In short, it runs like this:
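Agonist mode qHTS: PXR-Luc HepG2 cells plated 5 hr before DMSO-dissolved compounds were pinned in, cultured 24 hr at 37 C, 5% CO2; ONE-Glo luminescence readout.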

The target in assay [11] is Progesterone receptor (Homo sapiens) (UniProt P06401). Briefly: qHTS assay to identify small molecule agonists of the progesterone receptor (PR) signaling pathway (AID 1346784; calls by dose curve; further: nearly all actives have a fitted effect of over 30% in size). In a few lines: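 Using charcoal-stripped serum (2%) to limit endogenous steroids, PR-UAS-bla HEK 293T cells received compounds for 16 hr at 37C after 6 hr plating; beta-lactamase FRET fluorescence was recorded following 2 hr substrate loading at room temperature.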
Chain of Progesterone receptor (Homo sapiens) (P06401 whole entry, looked up): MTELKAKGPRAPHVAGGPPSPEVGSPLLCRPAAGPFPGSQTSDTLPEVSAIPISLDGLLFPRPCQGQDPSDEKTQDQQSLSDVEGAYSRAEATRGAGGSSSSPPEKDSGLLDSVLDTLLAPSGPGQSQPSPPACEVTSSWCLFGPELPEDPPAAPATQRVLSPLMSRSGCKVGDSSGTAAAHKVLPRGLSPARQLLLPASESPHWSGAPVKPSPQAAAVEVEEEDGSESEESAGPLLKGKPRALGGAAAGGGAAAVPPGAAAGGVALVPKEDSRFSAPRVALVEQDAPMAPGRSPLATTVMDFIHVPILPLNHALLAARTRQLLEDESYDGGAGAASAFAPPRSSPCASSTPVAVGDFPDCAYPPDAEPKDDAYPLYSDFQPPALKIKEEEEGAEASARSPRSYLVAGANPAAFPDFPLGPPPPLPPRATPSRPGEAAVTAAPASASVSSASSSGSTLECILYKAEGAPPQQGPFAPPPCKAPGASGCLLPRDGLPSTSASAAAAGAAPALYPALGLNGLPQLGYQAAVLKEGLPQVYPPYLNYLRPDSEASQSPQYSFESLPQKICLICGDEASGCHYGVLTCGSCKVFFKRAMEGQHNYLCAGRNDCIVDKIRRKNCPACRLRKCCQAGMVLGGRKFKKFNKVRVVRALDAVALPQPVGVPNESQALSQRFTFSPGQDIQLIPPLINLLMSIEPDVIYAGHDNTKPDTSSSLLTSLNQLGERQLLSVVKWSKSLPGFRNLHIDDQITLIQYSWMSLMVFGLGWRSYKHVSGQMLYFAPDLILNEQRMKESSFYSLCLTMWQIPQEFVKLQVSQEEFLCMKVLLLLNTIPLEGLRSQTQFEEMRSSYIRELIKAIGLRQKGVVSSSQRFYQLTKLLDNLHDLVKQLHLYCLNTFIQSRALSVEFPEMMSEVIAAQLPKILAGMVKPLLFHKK

Assay [12] can be described thus: qHTS assay to identify small molecule agonists of the TGF-beta/Smad signaling pathway - cell viability counter screen (AID 1346829). Further: top concentration of the series differs between compounds; nearly all actives have a fitted effect of over 45% in size. In short, it runs like this:
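HEK 293T SBE-bla line, 5 hr compound exposure at 37 C, multiplexed CellTiter-Glo viability read by luminescence.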

Assay [13] deals with Nuclear receptor subfamily 1 group I member 2 (Rattus norvegicus) (UniProt Q9R1A7). Briefly: Rat pregnane X receptor (rPXR) activation by small molecules, qHTS assay (AID 1346983). Further: nearly all actives have a fitted effect of over 20% in size. Particulars: rPXR luciferase reporter cells, One-Glo luminescence, 24 h; max activation: hits give high values. In a few lines: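 Cell-based rPXR luciferase reporter assay, 2,000 cells per well, rested 5hr at 37 C before compound addition in DMSO, then 24 hr at 37 C. One-Glo reagent was added and luminescence read after 30 min at room temperature.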
Chain of Nuclear receptor subfamily 1 group I member 2 (Rattus norvegicus) (Q9R1A7 whole entry, looked up): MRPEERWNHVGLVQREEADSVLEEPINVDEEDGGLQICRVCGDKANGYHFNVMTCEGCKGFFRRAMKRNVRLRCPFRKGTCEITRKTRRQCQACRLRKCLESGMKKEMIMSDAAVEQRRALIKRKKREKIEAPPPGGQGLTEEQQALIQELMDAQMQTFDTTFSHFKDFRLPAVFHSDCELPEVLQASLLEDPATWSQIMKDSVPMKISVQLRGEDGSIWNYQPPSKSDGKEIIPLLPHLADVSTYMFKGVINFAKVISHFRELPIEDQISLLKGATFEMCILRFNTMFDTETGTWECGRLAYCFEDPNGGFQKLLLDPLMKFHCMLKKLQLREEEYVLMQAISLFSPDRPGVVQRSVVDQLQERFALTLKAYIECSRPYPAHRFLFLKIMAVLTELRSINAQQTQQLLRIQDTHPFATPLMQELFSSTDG

For assay [14], the target named is Nuclear receptor subfamily 1 group I member 2 (Homo sapiens) (UniProt O75469). Briefly: CYP3A4 induction through human pregnane X receptor (PXR) by small molecules, qHTS assay (AID 1346984). Further: nearly all actives have a fitted effect of over 40% in size. In short, it runs like this:
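Steps: seed DPX-2 cells, 5 hr at 37C; pin-transfer compounds; 24 hr at 37C; add Luciferin-IPA (3uM final), 3 hr at 37C; add One-Glo, 30 min RT; read luminescence.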

Assay [15] shares this target. Briefly: Human pregnane X receptor (PXR) activation by small molecules, qHTS assay (AID 1346985). Further: nearly all actives have a fitted effect of over 40% in size. Further: potency means the concentration at half of the fitted maximal effect. In a few lines: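 DPX-2 cells (HepG2 co-transfected with a PXR response element and a CYP3A4-promoter luciferase construct) were seeded at 2,000 per well, rested 5 hr at 37C, then exposed to DMSO-dissolved compounds for 24 hr. Activation was read as luciferase luminescence.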

Assay [16] has as its target Cytochrome P450 2D6 (Homo sapiens) (UniProt P10635). Briefly: Cytochrome P450 Family 2 Subfamily D Member 6 (CYP2D6) small molecule antagonists: luciferase reporter qHTS assay (AID 1671196). Further: nearly all actives have a fitted effect of over 50% in size. Further: potency means the concentration at half of the fitted maximal effect. In short, it runs like this:
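P450-Glo format: CYP2D6 converts a proluciferin substrate to luciferin in an NADPH-driven reaction lasting 1 h at room temperature. Light output, proportional to CYP2D6 activity, reflects interference by test chemicals.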

The target in assay [17] is Progesterone receptor (Homo sapiens) (UniProt P06401). Briefly: qHTS assay to identify small molecule antagonists of the progesterone receptor (PR) signaling pathway (AID 1346795; active means well fitted inhibition curve with a large enough effect in the signal ratio in the repeat runs, not every such curve was filed as active; the % refers to the signal ratio). In a few lines: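 Inhibition of R5020-induced (1 nM final) beta-lactamase reporter signal in PR-UAS-bla HEK293T cells was scored by FRET fluorescence after overnight (16 hr) compound treatment.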

Assay [18] is described as follows: Human pregnane X receptor (PXR) small molecule agonists, qHTS cell viability counter screen (AID 1346977). Further: nearly all actives have a fitted effect of over 50% in size. Further: potency means the concentration at half of the fitted maximal effect. In a few lines: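 Readout is CellTiter-Fluor fluorescence from PXR-Luc HepG2 cells. Plated cells rested 5hr, then were treated with compounds for 24hr at 37C and 5% CO2, with reagent present during the last hour.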
Assay [19] in a line: qHTS assay to identify small molecule agonists of the progesterone receptor (PR) signaling pathway - cell viability counter screen (AID 1346799; calls by dose curve; further: nearly all actives have a fitted effect of over 45% in size). In a few lines:
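Cytotoxicity in PR-bla HEK293T cells: 16 h compound, 37C; CellTiter-Glo added post-FRET read; luminescence after 30 min RT.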

Consider eight compounds from PubChem BioAssay (Tox21).

A number with no mark means an inactive call. Results filed as inconclusive are left out. Active and inactive are the calls of the source. Unless noted, the call rests on the fitted dose curve; in most records, active means well fitted curve in the direction sought with a large enough effect in the repeat runs; inconclusive means weak or mixed curves; inactive means no such curve, though single readings can be large; an effect the other way counts as inactive or inconclusive.
On the % scale 0 is the no-effect control and ±100 the full control effect.

Chain of Thyrotropin-releasing hormone receptor (Homo sapiens) (P34981 whole entry, looked up): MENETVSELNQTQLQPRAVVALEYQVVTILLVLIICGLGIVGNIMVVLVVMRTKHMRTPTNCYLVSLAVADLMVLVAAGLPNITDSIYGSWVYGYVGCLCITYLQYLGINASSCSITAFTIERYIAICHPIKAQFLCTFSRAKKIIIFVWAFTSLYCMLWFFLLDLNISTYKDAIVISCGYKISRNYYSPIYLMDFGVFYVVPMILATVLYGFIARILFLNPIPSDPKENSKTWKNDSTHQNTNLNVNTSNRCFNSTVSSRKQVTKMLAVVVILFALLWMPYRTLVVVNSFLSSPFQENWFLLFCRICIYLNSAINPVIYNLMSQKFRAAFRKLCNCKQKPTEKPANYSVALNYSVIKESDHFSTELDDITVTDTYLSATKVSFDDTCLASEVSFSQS
Chain of Nuclear receptor subfamily 1 group I member 2 (Homo sapiens) (O75469 whole entry, looked up): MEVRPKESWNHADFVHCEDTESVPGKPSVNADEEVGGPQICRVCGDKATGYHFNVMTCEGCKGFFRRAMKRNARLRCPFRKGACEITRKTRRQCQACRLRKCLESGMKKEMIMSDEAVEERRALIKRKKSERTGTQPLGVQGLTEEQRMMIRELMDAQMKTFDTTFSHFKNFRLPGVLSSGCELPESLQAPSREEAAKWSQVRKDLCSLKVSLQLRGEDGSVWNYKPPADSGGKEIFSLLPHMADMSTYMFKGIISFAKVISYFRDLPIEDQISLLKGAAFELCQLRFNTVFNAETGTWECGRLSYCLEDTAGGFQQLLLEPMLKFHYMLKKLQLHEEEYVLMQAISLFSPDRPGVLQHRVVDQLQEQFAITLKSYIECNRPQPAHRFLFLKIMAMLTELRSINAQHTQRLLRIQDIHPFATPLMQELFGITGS
Chain of Cytochrome P450 2D6 (Homo sapiens) (P10635 whole entry, looked up): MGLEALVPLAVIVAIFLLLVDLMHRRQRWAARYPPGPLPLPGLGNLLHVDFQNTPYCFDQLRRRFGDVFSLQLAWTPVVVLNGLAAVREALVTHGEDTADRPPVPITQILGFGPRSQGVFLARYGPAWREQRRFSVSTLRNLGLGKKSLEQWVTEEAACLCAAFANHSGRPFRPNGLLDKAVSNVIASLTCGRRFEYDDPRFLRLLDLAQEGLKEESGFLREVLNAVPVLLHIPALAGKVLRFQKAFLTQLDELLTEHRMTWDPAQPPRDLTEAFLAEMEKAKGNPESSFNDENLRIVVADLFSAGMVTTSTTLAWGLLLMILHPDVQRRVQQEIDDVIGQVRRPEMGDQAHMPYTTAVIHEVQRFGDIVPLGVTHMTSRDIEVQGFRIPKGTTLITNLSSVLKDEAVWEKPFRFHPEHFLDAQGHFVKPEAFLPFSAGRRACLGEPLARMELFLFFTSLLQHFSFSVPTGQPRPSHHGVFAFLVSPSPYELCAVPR

With `CCCCCCCCCCCCN1CCCCCC1=O`, the Potency result in assay [1], in [2], in assay [3], in [5], in assay [6] and in [7] was “inactive” each time. In addition, the Potency entry in assay [8] and in assay [9] was “inactive” throughout. For the same compound, the compound was called inactive in [4]. Besides, the Potency in assay [10] was 21.7 µM (active).
For `C=C1C(=C/C=C2\CCC[C@]3(C)[C@@H]([C@H](C)/C=C/[C@@H](O)C4CC4)CC[C@@H]23)C[C@@H](O)C[C@@H]1O`, the Potency result in [11], in [2], in [3], in [8], in assay [14] and in assay [15] was “inactive” each time. For the same compound, the call in assay [12] was inactive. Moreover, the Potency in assay [10] is 16.8 µM (active). Further, the max activation in assay [13] is 5.08%.
On to `CCc1cc(C2=C(C(=O)O)N(c3ccccc3C(F)(F)F)S(=O)(=O)c3ccccc32)cc2c1OCO2`, for which the Potency entry in assay [11], in assay [2], in [3], in assay [5], in assay [6] and in [8] was “inactive” throughout. Also, the Potency entry in [10] and in assay [16] was “inactive” in each case. Moreover, the compound was classed as inactive in [4]. Besides, the Potency in assay [9] is 15.2 µM (active).
Consider `COc1cc2nc(N(C)CCCNC(=O)C3CCCO3)nc(N)c2cc1OC` (stereo unspecified), for which the Potency result in assay [17], in [2], in [3], in assay [5], in [6] and in [8] was “inactive” in each case. For the same compound, the Potency entry in [9], in [14] and in assay [15] was “inactive” in each case. The result in assay [12] and in assay [4] was inactive. In addition, the Potency in [7] was 21.1 µM (active). For the same compound, the max activation in [13] is -4.32%.
Consider `OCCN1CCN(CCCN2c3ccccc3C=Cc3ccccc32)CC1`, for which the Potency entry in assay [1], in [2], in assay [3], in assay [7] and in [8] was “inactive” throughout. The compound was classed as inactive in assay [12]. The Potency in assay [18] is 23.7 µM (active); in [10], 6.68 µM (active); in assay [15], 10 µM (active); in [16], 13.8 µM (active). Moreover, in assay [13], the max activation is -15.2%.
For `Brc1c2ccccc2cc2ccccc12`, the Potency result in [1], in [2], in assay [18], in assay [7], in [8] and in assay [9] was “inactive” each time. Also, the Potency result in assay [16] was “inactive”. Moreover, the call in assay [12] was inactive. For the same compound, in [10], the Potency is 61.8 µM (active).
For `O=C(O)c1nc(Cl)c(Cl)c(Cl)c1Cl`, the Potency result in [1], in [19], in assay [2], in assay [5], in assay [18] and in [6] was “inactive” throughout. The Potency entry in [7], in assay [8], in [9] and in [10] was “inactive” each time. The compound was called inactive in [4]. In addition, the Potency in assay [16] is 28.3 µM (active).
On to `CCCCc1nc2cccnc2n1Cc1ccc(-c2ccccc2-c2nnn[nH]2)cc1`, for which the Potency result in [1], in assay [19], in assay [2], in [5], in assay [18] and in [6] was “inactive” throughout. For the same compound, the Potency entry in assay [8] and in assay [16] was “inactive” throughout. Further, the call in assay [12] and in [4] was inactive. For the same compound, the Potency in assay [7] was 48.6 µM (active); in assay [10], 61.1 µM (active).
